The source made the active and inactive calls. No rule for the calls is given here.
These compounds were tested on Aerobactin synthetase IucA (Klebsiella pneumoniae hvKP1) (assay: IucA enzyme inhibition, primary screen, biochemical, Spectrum library (AID 1346200;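 also: 100% = wells without compound and 0% = wells lacking enzyme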)). Conditions: malachite green pyrophosphate, A620, at 8 µM, active compounds read low.
With `CCCCC1C(=O)N(c2ccccc2)N(c2ccc(O)cc2)C1=O` (centres undefined) the activity remaining was 114% (inactive). For `CC1(C)C(=O)C=C[C@@]2(C)C1C=C[C@]1(C)C2CC[C@@]2(C)[C@H](c3ccoc3)OC(=O)C3OC321` (some centres undefined), the activity remaining was 102% (inactive). `CC[C@H](C)C(=O)O[C@H]1C[C@@H](C)C=C2C=C[C@H](C)[C@H](CC[C@@H]3C[C@@H](O)CC(=O)O3)[C@H]21` was tested, and the activity remaining was 119% (inactive). `Nc1nc2c(c(=O)[nH]1)NC(CNc1ccc(C(=O)N[C@H](CCC(=O)O)C(=O)O)cc1)=CN2` was tested, and the activity remaining was 102% (inactive). `CC(=O)OCC(=O)[C@@]1(O)CCC2C3CCC4=CC(=O)CC[C@]4(C)C3[C@@H](O)C[C@@]21C` (some centres undefined) was tested, and the activity remaining was 85.9% (inactive). For `O=c1ccn([C@@H]2O[C@H](COP(=O)(O)OP(=O)(O)OP(=O)(O)O)[C@@H](O)[C@H]2O)c(=O)[nH]1`, the activity remaining was 98% (inactive). `CN(C)c1ccc2nc3ccc(=[N+](C)C)cc-3sc2c1` was tested, and the activity remaining was 104% (inactive). In the case of `O=c1c(O)c(-c2ccccc2)oc2ccccc12`, the activity remaining is reported as 92.5% (inactive). With `CC[C@]1(O)CC2CN(CCc3c([nH]c4ccccc34)[C@@](C(=O)OC)(c3cc4c(cc3OC)N(C)[C@H]3[C@@](O)(C(=O)OC)[C@H](OC(C)=O)[C@]5(CC)C=CCN6CC[C@]43[C@@H]65)C2)C1` (some centres undefined) the activity remaining was 126% (inactive). `COc1ccc2c3c1O[C@H]1C[C@@H](O)C=C[C@@]31CCN(C)C2` was tested, and the activity remaining was 103% (inactive). `O=C(Nc1ccc(C(=O)O)c(O)c1)c1ccccc1` was tested, and the activity remaining was 89.3% (inactive). In the case of `Cc1cc(OC(=O)c2c(C)cc(O)cc2O)cc(O)c1C(=O)O`, the activity remaining is reported as 115% (inactive). `COc1cc(NS(=O)(=O)c2ccc(N)cc2)ncn1` was tested, and the activity remaining was 92.3% (inactive). `COC1CC2CCC(C)C(O)(O2)C(=O)C(=O)N2CCCCC2C(=O)OC(C(C)CC2CCC(O)C(OC)C2)CC(=O)C(C)/C=C(\C)C(O)C(OC)C(=O)C(C)CC(C)/C=C/C=C/C=C/1C` (centres undefined) was tested, and the activity remaining was 107% (inactive).
